Inconclusive results are not listed. Activity calls are given as the source filed them. Unless noted, the call rests on the fitted dose curve.
Experiment: qHTS assay to identify small molecule antagonists of the vitamin D receptor (VDR) signaling pathway - cell viability counter screen (AID 743225; active means well fitted cell-killing curve with a large enough effect in the repeat runs; further: nearly all actives have a fitted effect of over 50% in size)
Conditions: VDR-bla HEK293T viability, CellTiter-Glo luminescence, 16 h; series mostly up to 61 µM; viability change, negative = cytotoxic: at the top concentration
Method in brief: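 Cells (VDR-UAS-bla HEK 293T) are plated, rested 4 h at 37C, dosed with compound and 3 nM final 1-alpha,25-dihydroxy vitamin D3, and incubated 16 h. Viability is taken from CellTiter-Glo luminescence in the reporter wells.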
On the % scale 0 is the no-effect control and ±100 the full control effect; potency means the concentration at half of the fitted maximal effect.

Row | Compound | Potency | viability change, negative = cytotoxic
1 | CCCCCCCCCCCC(=O)NCCCN(C)C | 38.9 µM (active) | 
2 | CC(NN)c1ccccc1 (stereo unspecified) |  | 2.7% [at 28.5 µM] (inactive)
3 | CCCCCCCCOC(=O)c1ccc(O)cc1 | 49 µM (active) | 
4 | COC(=O)c1cc(Cl)ccc1OC |  | -1.81% (inactive)
5 | C=C(C)C(=O)OCC[N+](C)(C)C |  | 4.82% (inactive)
6 | O=C1c2c(O)ccc(Nc3ccc(CCO)cc3)c2C(=O)c2c([N+](=O)[O-])ccc(O)c21 |  | -25.4% (inactive)
7 | Clc1ccc2cc3ccccc3cc2c1 |  | -19.1% (inactive)

Experiment: qHTS assay to identify small molecule agonists of the NFkB signaling pathway - cell viability counter screen (AID 1159515); further: nearly all actives have a fitted effect of over 55% in size
Conditions: NFkB-bla ME-180 viability, CellTiter-Glo luminescence, 5 h; series mostly up to 61 µM; activity, negative = cytotoxic: at the top concentration
Method in brief: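 Tox21 library compounds were tested for cytotoxicity against NFkB-bla ME-180 cells during a 5 hr exposure at 37 C. CellTiter-Glo luminescence served as the viability read-out.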

Row | Compound | activity, negative = cytotoxic | Potency
8 | CCC(Cl)C(Cl)C(Cl)CC(Cl)C(Cl)C(C)Cl (stereo unspecified) | -0.776% (inactive) | 
9 | [Cl][Au]([Cl])[Cl] | -6.16% (inactive) | 
10 | CCCCCCCCCOC(=O)c1ccc(O)cc1 |  | 54.2 µM (active)
11 | CSc1cnc(C)cn1 | 13.6% [at 78.8 µM] (inactive) | 
12 | CC1=NC(C)OC1C (stereo unspecified) | 1.19% (inactive) | 
13 | C=CC(=O)OCC(CO)(COCC(COC(=O)C=C)(COC(=O)C=C)COC(=O)C=C)COC(=O)C=C |  | 48.4 µM (active)
14 | CN1CCN(CCC(=O)N2c3ccccc3Sc3ccc(C(F)(F)F)cc32)CC1 | -14.9% (inactive) | 
15 | O=C1CCCc2c1cc1ccc3cccc4ccc2c1c34 | -24.3% [at 78.8 µM] (inactive) | 
16 | COc1cc(-c2ccc(N=C=O)c(OC)c2)ccc1N=C=O | 0.183% (inactive) | 
17 | Oc1c(Cl)cc(Cl)c2cccnc12 |  | 0.477 µM (active)
18 | Nc1ccccc1O |  | 38.4 µM (active)
19 | O=C1CCCCCN1SSN1CCCCCC1=O | 14.9% (inactive) | 
20 | C=CC(=O)OCC(CO)(COC(=O)C=C)COC(=O)C=C | -22.3% [at 78.8 µM] (inactive) | 
21 | Cc1cc(O)c(Cl)c(C)c1Cl |  | 54.9 µM (active)
22 | Oc1ccc(N=Nc2ccccc2)cc1 | -2.74% [at 78.8 µM] (inactive) | 
23 | O=C(Nc1cccc([N+](=O)[O-])c1)c1cc2ccccc2cc1O | 10.3% (inactive) | 
24 | NNc1nc(-c2ccccc2)cs1 | -1.79% [at 78.8 µM] (inactive) | 
25 | c1cc(C(c2ccc(OCC3CO3)cc2)c2ccc(OCC3CO3)cc2)ccc1OCC1CO1 (stereo unspecified) | -6.83% (inactive) | 
26 | CN(C/C=C/C#CC(C)(C)C)Cc1cccc2ccccc12 |  | 21.3 µM (active)

Row | Compound | activity, negative = cytotoxic | Potency
27 | CCCCCOc1ccccc1/C(=C\SC)n1ccnc1 | -5.93% (inactive) | 
28 | C=C(C)C(=O)OCC(O)COc1ccc(C(C)(C)c2ccc(OCC(O)COC(=O)C(=C)C)cc2)cc1 (stereo unspecified) | -9.7% (inactive) | 
29 | CCCCCCCC/C=C\CCCCCCCCOCCO |  | 31.9 µM (active)
30 | CC[C@H]1O[C@]2(CC[C@@H]1C)C[C@@H]1C[C@@H](C/C=C(\C)C[C@@H](C)/C=C/C=C3\CO[C@@H]4[C@H](O)C(C)=C[C@@H](C(=O)O1)[C@]34O)O2 |  | 24.3 µM (active)
31 | Cc1cc2c(cc1C(F)(F)F)N(C(=O)Nc1ccc(Oc3cccnc3C)nc1)CC2 | -19.6% (inactive) | 
32 | Oc1cccc(-c2c3nc(c(-c4cccc(O)c4)c4ccc([nH]4)c(-c4cccc(O)c4)c4nc(c(-c5cccc(O)c5)c5ccc2[nH]5)CC4)C=C3)c1 | -6.58% (inactive) | 
33 | CC(C)(C)NC(=O)[C@@H]1C[C@@H]2CCCC[C@@H]2CN1C[C@@H](O)[C@H](Cc1ccccc1)NC(=O)[C@H](CC(N)=O)NC(=O)c1ccc2ccccc2n1 |  | 55.7 µM (active)
34 | CCCCN(CCCC)C(=O)N(CCCC)CCCC | -0.0871% (inactive) | 
35 | CCCCCCCCCCCC(=O)NCCCN(C)C |  | 54.9 µM (active)
36 | CC(NN)c1ccccc1 (stereo unspecified) | 0.0695% [at 28.5 µM] (inactive) | 
37 | CCCCCCCCOC(=O)c1ccc(O)cc1 | -10% (inactive) | 
38 | CCN(Cc1cccnc1)C(=O)c1cccc(Cl)c1[C@]1(C)C(=O)N(Cc2ccc(OC)cc2OC)c2ccc(Cl)cc21 | -7.45% (inactive) | 
39 | N/C(=N\N=C\c1ccc(Cl)cc1)N/N=C/c1ccc(Cl)cc1 |  | 13.4 µM (active)
40 | COC(=O)c1cc(Cl)ccc1OC | 9.26% (inactive) | 
41 | C=C(C)C(=O)OCC[N+](C)(C)C | -0.508% (inactive) | 
42 | CC(C)(C)C1CCC(CC2=C(O)c3ccccc3C(=O)C2=O)CC1 (stereo unspecified) | -26.6% (inactive) | 
43 | O=C1c2c(O)ccc(Nc3ccc(CCO)cc3)c2C(=O)c2c([N+](=O)[O-])ccc(O)c21 | -2.52% (inactive) | 
44 | Clc1ccc2cc3ccccc3cc2c1 | 4.43% (inactive) | 

Experiment: qHTS assay to identify small molecule agonists of the endoplasmic reticulum stress response signaling pathway - cell viability counter screen (AID 1159517); further: nearly all actives have a fitted effect of over 50% in size;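 on activity change, negative = cytotoxicity: HeLa cells carrying an ER stress response element beta-lactamase reporter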
Conditions: ESRE-bla HeLa viability, CellTiter-Glo luminescence, 5 h; series mostly up to 61 µM; activity change, negative = cytotoxicity: at the top concentration
Method in brief: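 ESRE-bla HeLa cells (1,500/well) were plated overnight at 37 C and exposed to compounds for 5 hr. After the 2 hr beta-lactamase substrate read, CellTiter-Glo went into the same wells, and luminescence was read after 30 min at room temperature.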

Row | Compound | activity change, negative = cytotoxicity | Potency
45 | CCC(Cl)C(Cl)C(Cl)CC(Cl)C(Cl)C(C)Cl (stereo unspecified) | -12.5% (inactive) | 
46 | [Cl][Au]([Cl])[Cl] | -14.8% (inactive) | 
47 | CCCCCCCCCOC(=O)c1ccc(O)cc1 |  | 54.2 µM (active)
48 | C=CC(=O)OCC(CO)(COCC(COC(=O)C=C)(COC(=O)C=C)COC(=O)C=C)COC(=O)C=C |  | 3.42 µM (active)
49 | CN1CCN(CCC(=O)N2c3ccccc3Sc3ccc(C(F)(F)F)cc32)CC1 | -13.8% (inactive) | 
50 | O=C1CCCc2c1cc1ccc3cccc4ccc2c1c34 | -6.51% [at 78.8 µM] (inactive) | 
51 | Oc1c(Cl)cc(Cl)c2cccnc12 | 0.919% (inactive) | 
52 | O=C1CCCCCN1SSN1CCCCCC1=O | -3.72% (inactive) | 
53 | C=CC(=O)OCC(CO)(COC(=O)C=C)COC(=O)C=C |  | 21.9 µM (active)
54 | Oc1ccc(N=Nc2ccccc2)cc1 | -29.3% [at 78.8 µM] (inactive) | 
55 | O=C(Nc1cccc([N+](=O)[O-])c1)c1cc2ccccc2cc1O | -13.4% (inactive) | 
56 | NNc1nc(-c2ccccc2)cs1 | -27.3% [at 78.8 µM] (inactive) | 
57 | c1cc(C(c2ccc(OCC3CO3)cc2)c2ccc(OCC3CO3)cc2)ccc1OCC1CO1 (stereo unspecified) | -6.04% (inactive) | 
58 | CN(C/C=C/C#CC(C)(C)C)Cc1cccc2ccccc12 | -32% (inactive) | 
59 | CCCCCOc1ccccc1/C(=C\SC)n1ccnc1 | -30% (inactive) | 
60 | C=C(C)C(=O)OCC(O)COc1ccc(C(C)(C)c2ccc(OCC(O)COC(=O)C(=C)C)cc2)cc1 (stereo unspecified) | -25.7% (inactive) | 
61 | CCCCCCCC/C=C\CCCCCCCCOCCO |  | 31.9 µM (active)
62 | CC[C@H]1O[C@]2(CC[C@@H]1C)C[C@@H]1C[C@@H](C/C=C(\C)C[C@@H](C)/C=C/C=C3\CO[C@@H]4[C@H](O)C(C)=C[C@@H](C(=O)O1)[C@]34O)O2 |  | 24.3 µM (active)
63 | Cc1cc2c(cc1C(F)(F)F)N(C(=O)Nc1ccc(Oc3cccnc3C)nc1)CC2 | -28.3% (inactive) | 
64 | Oc1cccc(-c2c3nc(c(-c4cccc(O)c4)c4ccc([nH]4)c(-c4cccc(O)c4)c4nc(c(-c5cccc(O)c5)c5ccc2[nH]5)CC4)C=C3)c1 | -2.08% (inactive) | 
65 | CC(C)(C)NC(=O)[C@@H]1C[C@@H]2CCCC[C@@H]2CN1C[C@@H](O)[C@H](Cc1ccccc1)NC(=O)[C@H](CC(N)=O)NC(=O)c1ccc2ccccc2n1 |  | 49.6 µM (active)
66 | CCCCCCCCCCCC(=O)NCCCN(C)C |  | 49 µM (active)
67 | CCCCCCCCOC(=O)c1ccc(O)cc1 |  | 54.9 µM (active)
68 | CCN(Cc1cccnc1)C(=O)c1cccc(Cl)c1[C@]1(C)C(=O)N(Cc2ccc(OC)cc2OC)c2ccc(Cl)cc21 | 1.36% (inactive) | 
69 | N/C(=N\N=C\c1ccc(Cl)cc1)N/N=C/c1ccc(Cl)cc1 |  | 23.9 µM (active)
70 | CC(C)(C)C1CCC(CC2=C(O)c3ccccc3C(=O)C2=O)CC1 (stereo unspecified) | -16.8% (inactive) | 
71 | O=C1c2c(O)ccc(Nc3ccc(CCO)cc3)c2C(=O)c2c([N+](=O)[O-])ccc(O)c21 | -9.46% (inactive) | 
